Screening results as filed in PubChem BioAssay.
The entries come from a sample that favours hits as a whole.
HT1080 IDH1KD tx = kills HT-1080 cells with IDH1 knockdown. hit rate 2% among 360,000. Potency, µM (series often up to 46.1 µM), for inactives: at the highest dose activity, negative = toxicity, actives largely listed as cytotoxic. HT-1080 IDH1 knockdown viability, ATP luminescence, 48 h;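 further: potency means the concentration at half of the fitted maximal effect; 0% = DMSO wells and -100% = cell-free medium wells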
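% activity derives from luminescence (CellTiter-Glo), normalised to DMSO and no-cell wells. HT-1080-IDH1KD cells, 750/well, had 48 h compound exposure at 37 °C.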
IL1B secr inh = inhibitors of inflammasome signaling (IL-1 beta secretion); THP-1 LPS/ATP IL-1B secretion, AlphaLISA, 16 h; active compounds read low; activity change, % at 57.5 µM; hit rate 4.7% among 360,000; in the data active means activity change below about -50%; inconclusive means mostly about -30% to -49%
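Secreted IL-1B measured by AlphaLISA bead assay after 16 h compound exposure of THP-1 cells; compounds (final up to 57.5 uM) added 1 h before LPS (250 ng/mL) and ATP (1.25 mM) stimulation; lower signal means less secretion.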
DT40 TDP1 no CPT = qHTS for Inhibitors of human tyrosyl-DNA phosphodiesterase 1 (TDP1): qHTS in cells in absence of CPT; DT40 Tdp1-/- hTDP1 cells, no CPT, ATP luminescence, 48 h; Potency, µM (titrated, usually from 46.2 µM), inactives show at the highest dose activity change, negative = growth inhibition, hits mostly inhibitors; hit rate 15% among 420,000; further: potency means the concentration at half of the fitted maximal effect; nearly all actives have a fitted effect of over 55% in size
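Readout: luminescence from CellTiter-Glo after 30 min in the dark at RT. Cells: DT40 Tdp1-/- with stable hTDP1, 400/well. Exposure: compounds alone, ≥48 hr, 37 °C.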
HT1080NT lethal = kills 2HG-producing HT-1080-NT fibrosarcoma cells. HT-1080-NT fibrosarcoma viability, CellTiter-Glo ATP luminescence, 48 h. Potency, µM (highest dose often 46.1 µM), for the others: at the highest dose activity, negative = less viability, most hits filed as cytotoxic. hit rate 1.6% among 360,000;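 further: NT is the 2HG producing partner of a matched IDH1 knockdown line; potency means the concentration at half of the fitted maximal effect; 0% = DMSO-treated cells and -100% = media-only wells without cells; nearly all actives have a fitted effect of over 55% in size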
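Luminescent CellTiter-Glo readout after 48 hours of compound exposure at 37 degrees C defined viability of HT-1080-NT cells. Activity was normalized to DMSO wells and cell-free media wells; concentration-response curves were fitted and assigned curve classes.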
DT40 TDP1 CPT = DT40-hTDP1 cell growth loss with CPT | AID 686979 | Potency, µM (series often up to 46.2 µM), inactives show at the highest dose activity change, negative = growth inhibition, hits mostly inhibitors | hit rate 12% among 420,000 | chicken DT40 Tdp1-/-;hTDP1 cells + 20 nM CPT, ATP luminescence, 48 h; further: potency means the concentration at half of the fitted maximal effect; nearly all actives have a fitted effect of over 55% in size
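Chicken DT40 Tdp1-/- cells stably complemented with human TDP1 were seeded at 400 cells/well in medium containing 20 nM camptothecin, exposed to pin-transferred compounds, and grown at 37 °C for at least 48 hr. Viability was read as ATP luminescence.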
12-LOX inh = inhibitors of human 12S-lipoxygenase ALOX12. P18054. purified 12hLO, xylenol orange hydroperoxide absorbance. Potency, µM (doses to about 108 µM), inactives show at the top dose activity change, negative = inhibition, hits mostly inhibitors. hit rate 1.1% among 580,000. AID 1671190; further: potency means the concentration at half of the fitted maximal effect
Target sequence (P18054 whole entry, looked up): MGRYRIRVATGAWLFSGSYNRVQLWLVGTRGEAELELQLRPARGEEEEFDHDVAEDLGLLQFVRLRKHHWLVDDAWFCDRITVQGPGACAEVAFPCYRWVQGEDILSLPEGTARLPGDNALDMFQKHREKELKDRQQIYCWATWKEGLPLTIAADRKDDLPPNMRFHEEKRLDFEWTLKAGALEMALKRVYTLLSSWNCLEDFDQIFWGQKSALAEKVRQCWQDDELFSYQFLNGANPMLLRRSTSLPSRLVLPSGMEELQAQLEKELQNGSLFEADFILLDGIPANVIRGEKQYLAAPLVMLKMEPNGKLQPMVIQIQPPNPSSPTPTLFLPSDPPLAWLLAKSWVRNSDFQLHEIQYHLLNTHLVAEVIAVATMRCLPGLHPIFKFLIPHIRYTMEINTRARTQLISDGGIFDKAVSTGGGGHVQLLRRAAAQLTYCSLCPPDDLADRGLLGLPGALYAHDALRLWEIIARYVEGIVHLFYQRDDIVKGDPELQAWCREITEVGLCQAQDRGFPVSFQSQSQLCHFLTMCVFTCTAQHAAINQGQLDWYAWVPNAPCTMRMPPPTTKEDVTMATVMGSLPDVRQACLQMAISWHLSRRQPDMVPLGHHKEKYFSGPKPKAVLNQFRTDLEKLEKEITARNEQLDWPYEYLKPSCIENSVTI
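Hydroperoxide product was detected by ferrous iron/xylenol orange as the 573 to 405 nm absorbance ratio. Arachidonic acid at 40 uM (final) was turned over for 30 min at room temperature by 150 nM human 12hLO, pH 7.0 Hepes buffer, after 15 min compound preincubation.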
* marks the source's active call; other numbers are inactive results; [ ] = another dose, or the depositor's remark. Unless noted, the call rests on the fitted dose curve; in most records, active means well fitted curve in the direction sought with a large enough effect; inconclusive means small, poorly fitted or top-dose-only effect, or another doubt; inactive means no such curve, though single readings can be large; an effect the other way counts as inactive or inconclusive. Unless noted, on the % scale 0 is the no-effect control and ±100 the full control effect.

`CC(C)c1ccc(-c2noc(SCC(=O)N3CCCCC3C)n2)cc1` (stereo not given) gave DT40 TDP1 no CPT 15µM*, DT40 TDP1 CPT inconclusive and 12-LOX inh -11%.
O=C(CSc1nc(Nc2ccccc2)nc(N2CCOCC2)n1)Nc1ccc(Br)cc1F was read as HT1080 IDH1KD tx 1%, IL1B secr inh 0, DT40 TDP1 no CPT 18µM*, HT1080NT lethal -1%, DT40 TDP1 CPT inconclusive and 12-LOX inh 0%.
CCC1CCC2(CC1)NC(=O)N(CC(=O)Nc1cccc(S(=O)(=O)N(C)c3ccccc3)c1)C2=O (stereo not given) was read as HT1080 IDH1KD tx inconclusive, IL1B secr inh -2, DT40 TDP1 no CPT inconclusive, HT1080NT lethal inconclusive, DT40 TDP1 CPT inconclusive and 12-LOX inh inconclusive.
For CC(C)Cc1ccc(-c2ccc3nccn3c2)cc1 the results were HT1080 IDH1KD tx inconclusive, IL1B secr inh 7, DT40 TDP1 no CPT 18µM*, HT1080NT lethal inconclusive, DT40 TDP1 CPT inconclusive and 12-LOX inh inconclusive.
COc1cccc(C(=O)Nc2ccccc2N2CCCC2)c1 was read as HT1080 IDH1KD tx 0%, IL1B secr inh -18, DT40 TDP1 no CPT inconclusive, HT1080NT lethal 3%, DT40 TDP1 CPT 18µM* and 12-LOX inh inconclusive.
O=C(O)c1cccc(-n2c(/C=C/c3ccccc3)nc3ccccc3c2=O)c1 was read as HT1080 IDH1KD tx -3%, IL1B secr inh 5, DT40 TDP1 no CPT inconclusive, HT1080NT lethal 0%, DT40 TDP1 CPT inconclusive and 12-LOX inh inconclusive.
`CC(NC(=O)c1ccccc1NC(=O)CN1CCN(c2ccccc2O)CC1)c1ccccc1` (stereo not given) gave HT1080 IDH1KD tx 2%, IL1B secr inh 13, DT40 TDP1 no CPT inconclusive, HT1080NT lethal 4%, DT40 TDP1 CPT inconclusive and 12-LOX inh 0%.
For Cc1ccnc(NC(=O)c2ccc3c(c2)NC(=O)C(C)S3)c1 (stereo not given) the results were HT1080 IDH1KD tx -16%, IL1B secr inh -14, DT40 TDP1 no CPT inconclusive, HT1080NT lethal -6%, DT40 TDP1 CPT -22% and 12-LOX inh 98%.
`O=C(c1csnn1)N1CCC2(CCCN(C(c3ccccc3)c3ccccc3)C2)CC1` gave DT40 TDP1 no CPT inconclusive, DT40 TDP1 CPT 18µM* and 12-LOX inh 12%[57.4 µM].
Screening Cc1ccc(S(=O)(=O)NN=Cc2ccco2)cc1 returned HT1080 IDH1KD tx 10%, IL1B secr inh -13, DT40 TDP1 no CPT -4%, HT1080NT lethal 11%, DT40 TDP1 CPT 3% and 12-LOX inh -26%.
For CCc1nncn1C1CCN(S(=O)(=O)c2cccc(OC)c2)CC1 the results were 12-LOX inh 79µM*.
Screening COc1ccc(-c2oc3ccc(-c4ccc5c(c4)OCO5)cc3c2-c2ccc(OC)nc2)cc1 returned HT1080 IDH1KD tx 12%, IL1B secr inh -14, DT40 TDP1 no CPT inconclusive, HT1080NT lethal 3%, DT40 TDP1 CPT inconclusive and 12-LOX inh inconclusive.
Screening COc1ccc(C)cc1NC(=O)COC(=O)c1c(C)nn(-c2ccccc2)c1C returned HT1080 IDH1KD tx -12%, IL1B secr inh -4, DT40 TDP1 no CPT 12µM*, HT1080NT lethal -7%[9.24 µM], DT40 TDP1 CPT 21µM* and 12-LOX inh 178%.
Screening CC(C)CCNC(=O)c1cnc2sc(N3CCCCCC3)nn2c1=O returned DT40 TDP1 no CPT 21µM*, DT40 TDP1 CPT 16µM* and 12-LOX inh -32%.
Cc1nn(C)c(C)c1CN(Cc1nc(CCC(C)C)no1)C(C)C was read as HT1080 IDH1KD tx inconclusive, IL1B secr inh -6, DT40 TDP1 no CPT 0.58µM*, HT1080NT lethal -13%, DT40 TDP1 CPT 2.3µM* and 12-LOX inh -1%.
